Screens deposited in PubChem BioAssay by The Scripps Research Institute Molecular Screening Center.
MITF primary: inhibitors of human MITF | inhibition, % at 2.6 µM | 0.91% of 650,000 active | O75030 | AlphaScreen MITF homodimerization, bead proximity signal; in the data active = inhibition above about 50%;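 also: 0% = vehicle wells with protein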
TEAD-YAP block: TEAD-YAP interaction inhibition | HEK-TIYL cells, TEAD-Gal4/YAP UAS-luciferase luminescence | inhibition, % at 9.12 µM | 1.4% of 640,000 active | AID 1259422; in the data active = inhibition above about 32%;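 also: 0% = median of test compound wells and 100% = reference inhibitor wells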
GPR151 activ: activators of human GPR151 | 1% of 650,000 active | activation, % at 11.2 µM | PathHunter beta-arrestin GPR151 cells, luminescence | Q8TDV0 | AID 1508602; in the data active = activation above about 4.9%;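 also: 0% = median of compound wells and 100% = cells with positive control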
FBW7 act: activators of human E3 ligase FBW7 | Q969H0 | AlphaScreen FBW7–phospho-cyclin E peptide binding, activator screen | normalized activity (activation), % at 26.1 µM | 0.13% of 650,000 active | AID 1259310; in the data active = normalized activity above about 1.9%;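 also: purified mutant Fbw7 with reduced substrate affinity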
Target sequence (Q969H0 whole entry, looked up): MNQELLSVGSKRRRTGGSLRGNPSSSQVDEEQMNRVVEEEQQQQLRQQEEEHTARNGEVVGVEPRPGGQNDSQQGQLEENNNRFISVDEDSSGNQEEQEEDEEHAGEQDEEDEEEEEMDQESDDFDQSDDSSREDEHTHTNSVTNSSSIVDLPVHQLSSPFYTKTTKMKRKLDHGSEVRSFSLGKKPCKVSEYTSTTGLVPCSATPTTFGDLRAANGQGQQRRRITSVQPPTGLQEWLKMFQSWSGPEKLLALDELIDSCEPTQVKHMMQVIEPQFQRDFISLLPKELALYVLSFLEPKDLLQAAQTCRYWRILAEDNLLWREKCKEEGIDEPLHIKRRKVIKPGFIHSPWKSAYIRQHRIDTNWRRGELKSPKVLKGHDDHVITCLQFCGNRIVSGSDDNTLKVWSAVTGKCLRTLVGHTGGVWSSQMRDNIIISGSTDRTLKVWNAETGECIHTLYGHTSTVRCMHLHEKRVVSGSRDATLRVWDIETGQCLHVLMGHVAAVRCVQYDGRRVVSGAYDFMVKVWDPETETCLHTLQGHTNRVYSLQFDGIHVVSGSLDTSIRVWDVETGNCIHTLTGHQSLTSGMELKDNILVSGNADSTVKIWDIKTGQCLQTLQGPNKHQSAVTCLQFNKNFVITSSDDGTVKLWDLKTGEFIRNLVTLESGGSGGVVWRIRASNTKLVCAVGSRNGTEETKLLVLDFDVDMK
GPR151 confirm: confirmation of human GPR151 activators | AID 1508609 | activation, % at 11.2 µM | shares compounds with GPR151 activ | 6,700 tested, under 10 active | GPR151 PathHunter beta-arrestin cells, luminescence, 90 min; % of EA-reagent control over plate median;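 active = mean percent activation across replicates above the confirmation screen cutoff of 4.91%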
GPR119 counter: activates human GPR119 in a GPR151 counter-screen; shares compounds with GPR151 activ; GPR119 PathHunter beta-arrestin cells, luminescence, 90 min; 0 = compound-well median, 100 = enzyme-acceptor control; 0.3% of 6,700 active; activation, % at 11.2 µM; AID 1508611;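 active = mean percent activation in the counterscreen above 29.09%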;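 also: counterscreen on off-target GPR119 to flag nonselective hits from the GPR151 activator screen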
* = called active by the depositor. Sampled rows, rich in hits. Any-hit rate of the full collection: about 3.5%.

CCNC(=S)N1CCN(c2ccccc2OC)CC1 was read as MITF primary -9, TEAD-YAP block 1, GPR151 activ 1 and FBW7 act 0.
`c1ccc(Nc2nc(Nc3ccncc3)nc3nc[nH]c23)cc1` gave MITF primary -5, TEAD-YAP block 25, GPR151 activ 0 and FBW7 act 0.
Screening CCOc1ccc(N/C=C/C(=O)c2ccco2)c([N+](=O)[O-])c1 returned MITF primary -4, TEAD-YAP block -42, GPR151 activ -1 and FBW7 act 0.
CCOC(=O)C1CCN(C(=O)Cc2c(C(=O)O)[nH]c3ccc(Cl)cc23)CC1 was read as MITF primary 6, TEAD-YAP block -7, GPR151 activ 5.3*, FBW7 act 0, GPR151 confirm 0 and GPR119 counter -1.
For COC(=O)Cc1c(C)c2ccc(OC(=O)c3ccco3)cc2oc1=O the results were MITF primary 8, TEAD-YAP block -7, GPR151 activ 9.0*, FBW7 act 0, GPR151 confirm 1 and GPR119 counter -3.
For CCOC(=O)C1=C(C)NC2=C(C(=O)C(C(=O)OCC)C(c3ccccc3OC)C2)C1c1ccc(OCc2ccccc2)c(OC)c1 (configuration not stated) the results were MITF primary 5, TEAD-YAP block 0, GPR151 activ 8.7*, FBW7 act 0, GPR151 confirm 0 and GPR119 counter -4.
For COc1ccc(C(=O)Cn2c(CN3CCCCC3)nc3ccccc3c2=O)cc1 the results were MITF primary -2, TEAD-YAP block -10, GPR151 activ 6.1*, FBW7 act 0, GPR151 confirm 0 and GPR119 counter -7.
`O=C(CNc1ccccc1)N/N=C/c1cccc(Br)c1` gave MITF primary 15, TEAD-YAP block -2, GPR151 activ 1 and FBW7 act 0.
For COc1ccc(-n2c(SCc3ccccc3)nc3c(c2=O)C2(CCCCC2)Cc2ccccc2-3)cc1 the results were MITF primary -6, TEAD-YAP block 6, GPR151 activ 1 and FBW7 act 0.
`O=C(Nc1ccc2c(c1)OCO2)c1cccc(Nc2ccc3ncccc3c2)n1` gave MITF primary 17, TEAD-YAP block -13, GPR151 activ 6.3*, FBW7 act 0, GPR151 confirm -1 and GPR119 counter -9.
O=C1CCCN1CCCNc1nccc(NC2CC2)n1 was read as MITF primary -11, TEAD-YAP block -10, GPR151 activ 5.5*, FBW7 act 0, GPR151 confirm 0 and GPR119 counter -4.
`CCOc1cccc(N2C(=O)CC(N3CCN(c4ccccn4)CC3)C2=O)c1` (configuration not stated) gave MITF primary -11, TEAD-YAP block 5, GPR151 activ 0 and FBW7 act 0.
COc1ccc(C2=C/C(=C/c3cccc([N+](=O)[O-])c3)C(=O)O2)cc1 was read as MITF primary 9, TEAD-YAP block 3, GPR151 activ 0 and FBW7 act 0.
Screening O=c1cc(CO)oc(C(Nc2cccc(F)c2)c2ccccn2)c1O (configuration not stated) returned MITF primary 12, TEAD-YAP block 4, GPR151 activ 3 and FBW7 act 0.
`Cc1ccc(OCCOCCN2CCOCC2)c(C)c1` gave MITF primary -1, TEAD-YAP block -15, GPR151 activ 2 and FBW7 act 0.
`CNS(=O)(=O)c1cc(O)c2c(S(=O)(=O)O)cc(S(=O)(=O)NC)cc2c1` gave MITF primary 12, TEAD-YAP block -5, GPR151 activ -1 and FBW7 act 0.
Screening CC(=O)N1CCN(Cc2ccccc2)CC1C(=O)NCc1ccccc1 (configuration not stated) returned MITF primary 5, TEAD-YAP block -2, GPR151 activ 5.5*, FBW7 act 0, GPR151 confirm 1 and GPR119 counter -7.
For CC(Sc1nc(-c2ccco2)nc2c1c(=O)n(C)c(=O)n2C)C(=O)O (configuration not stated) the results were MITF primary 10, TEAD-YAP block 6, GPR151 activ 9.6*, FBW7 act 0, GPR151 confirm 0 and GPR119 counter 12.
Screening CN(C)C(=O)c1ccc(-c2nnc(Nc3ccccc3O)c3ccccc23)cc1 returned MITF primary -6, TEAD-YAP block 5, GPR151 activ 0 and FBW7 act 0.
For COc1ccccc1-n1c(CNC(=O)c2ccc(S(=O)(=O)N3CCCCC3)cc2)nnc1SCC(=O)Nc1nccs1 the results were MITF primary 2, TEAD-YAP block 13, GPR151 activ 5.4*, FBW7 act 0, GPR151 confirm -1 and GPR119 counter -7.
